Measurements from PubChem BioAssay AID1159580 (chemical genetic matrix, 2015).
About 2,000 (36%) of roughly 5,500 compounds were called active. Roughly 18% stayed inconclusive and do not appear here. No stated cut-off is given here; in the data, active means normalized growth mostly below about 0.91 (no sharp cut-off); inconclusive means no clear call, values can overlap the other calls; inactive means mostly above about 0.92. The list shows a part of the results.

Experiment: chemical genetic growth profiling, strain panel (AID 1159580);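 further: tested at 20 µM; growth read once vehicle control cultures reached saturation at 30 °C; 1 = growth at the plate median or of vehicle wells; lower values mean less growth of the strain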
Details: S. cerevisiae deletion strains, growth OD

Question: Which normalized growth (locus YJR043C, strain POL32, hits give low values) does the source give for `Nc1ccc(C(=O)Oc2ccccc2)c(O)c1` here?
Answer: The normalized growth was 0.932 (inactive).

Question: What about the normalized growth (locus YJR066W, strain TOR1, hits give low values) of the same compound?
Answer: Its normalized growth is 0.893 (inactive).

Question: And the normalized growth (locus YJR075W, strain HOC1, hits give low values)?
Answer: The normalized growth was 0.84 (active).

Question: What about the normalized growth (locus YKL009W, strain mrt4, hits give low values) of the same compound?
Answer: Its normalized growth is 0.894 (inactive).

Question: What about the normalized growth (locus YKL068W, hits give low values) of the same compound?
Answer: The normalized growth was 0.93 (active).

Question: And the normalized growth (locus YKL085W, strain MDH1 (second series), hits give low values)?
Answer: Its normalized growth is 0.914 (active).

Question: What about the normalized growth (locus YKL085W, strain MDH1, hits give low values) of the same compound?
Answer: Its normalized growth is 0.914 (active).

Question: What about the normalized growth (locus YKL160W, strain elf1, hits give low values) of the same compound?
Answer: Its normalized growth is 0.942 (inactive).

Question: What about the normalized growth (locus YKL190W, strain CNB1, hits give low values) of the same compound?
Answer: Its normalized growth is 0.939 (inactive).

Question: What about the normalized growth (locus YKR001C, strain vps1, hits give low values) of the same compound?
Answer: The normalized growth was 0.672 (active).

Question: What about the normalized growth (locus YKR026C, strain gcn3, hits give low values) of the same compound?
Answer: The normalized growth was 0.896 (active).

Question: And the normalized growth (locus YKR091W, strain srl3, hits give low values)?
Answer: The normalized growth was 0.948 (inactive).

Question: And the normalized growth (locus YLL001W, strain dnm1, hits give low values)?
Answer: The normalized growth was 0.951 (inactive).

Question: What about the normalized growth (locus YLL026W, hits give low values) of the same compound?
Answer: Its normalized growth is 0.943 (inactive).

Question: What about the normalized growth (locus YLL041C, strain sdh2, hits give low values) of the same compound?
Answer: The normalized growth was 0.929 (inactive).

Question: What about the normalized growth (locus YLR027C, strain aat2, hits give low values) of the same compound?
Answer: Its normalized growth is 0.927 (inactive).

Question: And the normalized growth (locus YLR039C, strain RIC1, hits give low values)?
Answer: Its normalized growth is 0.346 (active).

Question: What about the normalized growth (locus YLR058C, strain SHM2, hits give low values) of the same compound?
Answer: Its normalized growth is 0.909 (inactive).

Question: What about the normalized growth (locus YLR102C, strain apc9, hits give low values) of the same compound?
Answer: Its normalized growth is 0.917 (active).

Question: And the normalized growth (locus YLR113W, strain HOG1, hits give low values)?
Answer: Its normalized growth is 0.862 (inactive).

Question: What about the normalized growth (locus YLR221C, strain rsa3, hits give low values) of the same compound?
Answer: Its normalized growth is 0.932 (inactive).

Question: And the normalized growth (locus YLR258W, strain gsy2, hits give low values)?
Answer: The normalized growth was 0.948 (inactive).

Question: And the normalized growth (locus YLR262C, strain YPT6 (second series), hits give low values)?
Answer: The normalized growth was 0.558 (active).

Question: And the normalized growth (locus YLR262C, strain YPT6, hits give low values)?
Answer: The normalized growth was 0.352 (active).

Question: And the normalized growth (locus YLR268W, strain sec22, hits give low values)?
Answer: Its normalized growth is 0.861 (active).

Question: And the normalized growth (locus YLR320W, strain mms22, hits give low values)?
Answer: Its normalized growth is 0.797 (active).

Question: And the normalized growth (locus YLR330W, strain CHS5, hits give low values)?
Answer: The normalized growth was 0.876 (active).

Question: What about the normalized growth (locus YLR342W, strain FKS1 (second series), hits give low values) of the same compound?
Answer: The normalized growth was 0.662 (active).

Question: And the normalized growth (locus YLR342W, strain FKS1, hits give low values)?
Answer: The normalized growth was 0.915 (inactive).

Question: And the normalized growth (locus YLR357W, strain rsc2, hits give low values)?
Answer: Its normalized growth is 0.919 (inactive).

Question: And the normalized growth (locus YLR370C, strain arc18, hits give low values)?
Answer: The normalized growth was 0.927 (inactive).

Question: What about the normalized growth (locus YLR371W, strain rom2, hits give low values) of the same compound?
Answer: The normalized growth was 0.77 (active).

Question: And the normalized growth (locus YLR384C, strain iki3, hits give low values)?
Answer: The normalized growth was 0.962 (inactive).

Question: What about the normalized growth (locus YLR418C, strain cdc73, hits give low values) of the same compound?
Answer: Its normalized growth is 0.453 (active).

Question: What about the normalized growth (locus YML016C, strain PPZ1, hits give low values) of the same compound?
Answer: Its normalized growth is 0.924 (inactive).

Question: What about the normalized growth (locus YML032C, strain rad52, hits give low values) of the same compound?
Answer: The normalized growth was 0.774 (active).

Question: And the normalized growth (locus YML120C, strain ndi1, hits give low values)?
Answer: Its normalized growth is 0.904 (active).

Question: And the normalized growth (locus YML124C, strain tub3, hits give low values)?
Answer: Its normalized growth is 0.904 (active).

Question: What about the normalized growth (locus YMR058W, strain fet3, hits give low values) of the same compound?
Answer: Its normalized growth is 0.929 (inactive).

Question: What about the normalized growth (locus YMR078C, strain ctf18, hits give low values) of the same compound?
Answer: The normalized growth was 0.861 (active).

Question: And the normalized growth (locus YMR125W, strain sto1, hits give low values)?
Answer: The normalized growth was 0.942 (inactive).

Question: And the normalized growth (locus YMR129W, hits give low values)?
Answer: Its normalized growth is 0.946 (inactive).

Question: What about the normalized growth (locus YMR205C, strain PFK2, hits give low values) of the same compound?
Answer: The normalized growth was 0.861 (active).

Question: And the normalized growth (locus YMR223W, strain ubp8, hits give low values)?
Answer: Its normalized growth is 0.825 (active).

Question: What about the normalized growth (locus YMR231W, strain pep5, hits give low values) of the same compound?
Answer: The normalized growth was 0.983 (inactive).

Question: And the normalized growth (locus YMR307W, strain GAS1, hits give low values)?
Answer: Its normalized growth is 0.402 (active).

Question: What about the normalized growth (locus YNL067W, strain RPL9B, hits give low values) of the same compound?
Answer: Its normalized growth is 0.867 (inactive).

Question: What about the normalized growth (locus YNL071W, strain lat1, hits give low values) of the same compound?
Answer: Its normalized growth is 0.786 (active).

Question: And the normalized growth (locus YNL128W, strain TEP1, hits give low values)?
Answer: Its normalized growth is 0.905 (inactive).

Question: What about the normalized growth (locus YNL153C, strain GIM3, hits give low values) of the same compound?
Answer: Its normalized growth is 0.905 (inactive).

Question: And the normalized growth (locus YNL183C, strain NPR1, hits give low values)?
Answer: The normalized growth was 0.859 (inactive).

Question: And the normalized growth (locus YNL209W, strain ssb2, hits give low values)?
Answer: Its normalized growth is 0.955 (inactive).

Question: And the normalized growth (locus YNL233W, strain BNI4, hits give low values)?
Answer: Its normalized growth is 0.788 (active).

Question: And the normalized growth (locus YNL248C, strain rpa49, hits give low values)?
Answer: Its normalized growth is 0.923 (inactive).

Question: And the normalized growth (locus YNL250W, strain rad50, hits give low values)?
Answer: Its normalized growth is 0.95 (inactive).

Question: What about the normalized growth (locus YNL271C, strain bni1, hits give low values) of the same compound?
Answer: The normalized growth was 0.918 (active).

Question: What about the normalized growth (locus YNL298W, strain CLA4, hits give low values) of the same compound?
Answer: The normalized growth was 0.908 (active).

Question: What about the normalized growth (locus YNL307C, strain MCK1, hits give low values) of the same compound?
Answer: The normalized growth was 0.323 (active).

Question: And the normalized growth (locus YNL322C, strain KRE1 (second series), hits give low values)?
Answer: Its normalized growth is 0.942 (inactive).

Question: What about the normalized growth (locus YNR049C, strain mso1, hits give low values) of the same compound?
Answer: The normalized growth was 0.933 (inactive).

Question: What about the normalized growth (locus YNR052C, strain pop2, hits give low values) of the same compound?
Answer: Its normalized growth is 0.883 (active).

Question: What about the normalized growth (locus YOL012C, strain htz1) of the same compound?
Answer: Its normalized growth is 1.98 (inactive).

Question: What about the normalized growth (locus YOL147C, strain pex11, hits give low values) of the same compound?
Answer: Its normalized growth is 0.767 (active).

Question: What about the normalized growth (locus YOR001W, strain rrp6, hits give low values) of the same compound?
Answer: Its normalized growth is 0.92 (inactive).

Question: What about the normalized growth (locus YOR061W, strain CKA2, hits give low values) of the same compound?
Answer: The normalized growth was 0.928 (inactive).

Question: What about the normalized growth (locus YOR069W, strain VPS5, hits give low values) of the same compound?
Answer: Its normalized growth is 0.95 (inactive).

Question: And the normalized growth (locus YOR070C, strain gyp1, hits give low values)?
Answer: Its normalized growth is 0.937 (inactive).

Question: And the normalized growth (locus YOR080W, strain dia2, hits give low values)?
Answer: Its normalized growth is 0.961 (inactive).

Question: What about the normalized growth (locus YOR083W, strain WHI5, hits give low values) of the same compound?
Answer: Its normalized growth is 0.93 (inactive).

Question: What about the normalized growth (locus YOR106W, strain vam3, hits give low values) of the same compound?
Answer: Its normalized growth is 0.878 (inactive).

Question: And the normalized growth (locus YOR136W, strain idh2, hits give low values)?
Answer: Its normalized growth is 0.919 (active).

Question: What about the normalized growth (locus YOR144C, strain elg1, hits give low values) of the same compound?
Answer: Its normalized growth is 0.888 (active).

Question: What about the normalized growth (locus YOR184W, strain ser1, hits give low values) of the same compound?
Answer: The normalized growth was 0.504 (active).

Question: What about the normalized growth (locus YOR231W, strain MKK1, hits give low values) of the same compound?
Answer: Its normalized growth is 0.923 (inactive).

Question: What about the normalized growth (locus YOR265W, strain rbl2, hits give low values) of the same compound?
Answer: Its normalized growth is 0.931 (inactive).

Question: What about the normalized growth (locus YOR270C, strain vph1, hits give low values) of the same compound?
Answer: Its normalized growth is 0.732 (active).

Question: What about the normalized growth (locus YOR290C, strain snf2, hits give low values) of the same compound?
Answer: The normalized growth was 0.885 (inactive).

Question: What about the normalized growth (locus YOR316C, strain cot1, hits give low values) of the same compound?
Answer: The normalized growth was 0.918 (active).

Question: What about the normalized growth (locus YPL051W, strain arl3, hits give low values) of the same compound?
Answer: The normalized growth was 0.938 (inactive).

Question: What about the normalized growth (locus YPL078C, strain atp4, hits give low values) of the same compound?
Answer: Its normalized growth is 0.929 (inactive).

Question: What about the normalized growth (locus YPL106C, strain sse1, hits give low values) of the same compound?
Answer: The normalized growth was 0.965 (inactive).

Question: And the normalized growth (locus YPL240C, strain hsp82, hits give low values)?
Answer: The normalized growth was 0.953 (inactive).

Question: What about the normalized growth (locus YPL256C, strain CLN2, hits give low values) of the same compound?
Answer: The normalized growth was 0.904 (inactive).

Question: And the normalized growth (locus YPR119W, strain clb2, hits give low values)?
Answer: The normalized growth was 0.91 (active).

Question: And the normalized growth (locus YPR141C, strain kar3, hits give low values)?
Answer: Its normalized growth is 0.896 (active).

Question: And the normalized growth (locus YPR163C, strain tif3, hits give low values)?
Answer: The normalized growth was 0.71 (active).

Question: And the normalized growth (locus YPR167C, strain met16, hits give low values)?
Answer: Its normalized growth is 0.885 (active).

Question: And the normalized growth (strain wtn01, hits give low values)?
Answer: Its normalized growth is 0.751 (active).
